# POLI inh: qHTS for Inhibitors of Polymerase Iota. DNA polymerase iota (Homo sapiens), Q9UNA4. Pol iota fluorescent replication assay, 10 min. Potency, µM (doses to about 115 µM), most hits filed as inhibitors. 390,000 tested, 1% active. AID 588590, 2011
#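 Fluorescent replication assay read twice, at 0 min and 10 min after adding 50 nM (final) substrate. Enzyme (10 nM) and compounds were first incubated 15 min at room temperature; enzyme-free buffer wells were negative controls.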
# Tb PGK inh: qHTS Assay to Find Inhibitors of Phosphoglycerate Kinase | PGK/GAPDH coupled, Kinase-Glo luminescence, 60 min | Potency, µM (highest dose often 57.5 µM), hits mostly inhibitors | Phosphoglycerate kinase, glycosomal (Trypanosoma brucei brucei), P07378 | 380,000 tested, 0.043% active | AID 602233, 2012; also: nearly all actives have a fitted effect of over 60% in size
# Target sequence (P07378 whole entry, looked up): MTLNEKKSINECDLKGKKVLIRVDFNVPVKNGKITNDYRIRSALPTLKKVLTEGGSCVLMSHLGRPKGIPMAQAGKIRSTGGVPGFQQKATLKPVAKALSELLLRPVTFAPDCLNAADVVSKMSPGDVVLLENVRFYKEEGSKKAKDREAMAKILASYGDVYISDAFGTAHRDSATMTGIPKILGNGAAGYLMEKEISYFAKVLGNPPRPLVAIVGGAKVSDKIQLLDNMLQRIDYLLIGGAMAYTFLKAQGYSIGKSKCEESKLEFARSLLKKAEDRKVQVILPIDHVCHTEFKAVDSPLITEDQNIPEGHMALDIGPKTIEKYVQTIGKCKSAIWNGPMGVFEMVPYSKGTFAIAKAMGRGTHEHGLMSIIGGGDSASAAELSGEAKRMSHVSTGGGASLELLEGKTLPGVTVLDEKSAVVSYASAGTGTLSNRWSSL
#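 Luminescent ATP detection (Kinase-Glo Plus) follows a 60-minute room-temperature incubation, with wells lacking PGK as controls. Buffer: 100 mM TEA (pH 7.6), 5 mM MgCl2, 0.01% Tween-20. Coupling enzyme GAPDH (100 nM final) supplies unstable 1,3-BPG in-well.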
# Pol beta inh: qHTS Assay for Inhibitors of DNA Polymerase Beta | 340,000 tested, 1.3% active | P06746 | AID 485314, 2010 | Potency, µM (highest dose often 114 µM), usual class: inhibitors | Pol beta primer extension/strand displacement, fluorescence kinetic
#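 Homogeneous kinetic assay of primer extension and strand displacement by 10 nM Pol beta, preincubated 15 min at room temperature with compound before 50 nM substrate (final) was added. Read at 0 and 10 min; four-parameter Hill fit.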
# FEN1 inh: qHTS Assay for the Inhibitors of Human Flap endonuclease 1 (FEN1); AID 588795, 2011; Potency, µM (titrated, usually from 114 µM), most hits filed as inhibitors; Recombinant FEN1 flap cleavage, fluorescence, 15 min; 390,000 tested, 0.35% active; also: nearly all actives have a fitted effect of over 65% in size
#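 Steps: FEN1 (10 nM) dispensed; compound added by pin tool; 15 min at room temperature; substrate added to 50 nM final; reads at 0 min and 15 min; data normalized and fitted (four-parameter Hill).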
# Pol eta inh-1: qHTS for Inhibitors of Polymerase Eta. DNA polymerase eta (Homo sapiens), Q9Y253. recombinant Pol eta, fluorescent DNA replication assay. Potency, µM (top dose mostly 114 µM), most hits filed as inhibitors. 390,000 tested, 1.2% active. AID 588591, 2011
#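 Pol eta (10 nM) was preincubated with compounds for 15 min at room temperature, after which fluorescent replication substrate (50 nM final) was added to start the reaction. Fluorescence was read kinetically at 0 and 10 min.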
# Pol kappa inh-1: qHTS for Inhibitors of Polymerase Kappa; DNA polymerase kappa (Homo sapiens), Q9UBT6; purified Pol kappa, fluorescent DNA synthesis assay, 10 min; Potency, µM (titrated, usually from 107 µM), most hits filed as inhibitors; 400,000 tested, 0.53% active; AID 588579, 2011
#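 Here, compound and 10 nM enzyme are combined for 15 min at room temperature; adding 50 nM substrate (final) starts DNA synthesis, tracked by fluorescence at 0 and 10 min against buffer-only wells.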
# TbPGK inh: qHTS for inhibitors of Phosphogylcerate Kinase: Hit Validation Screen; TbPGK coupled GAPDH assay, Kinase-Glo luminescence; 500 tested, 79% active; AID 686980, 2013; Potency, µM (doses to about 57.5 µM), usual class: inhibitors; shares compounds with Pol kappa inh-1; also: nearly all actives have a fitted effect of over 65% in size
# Pol iota confirm: qHTS for Inhibitors of Polymerase Iota: Confirmatory Assay for Cherry-picked Compounds. shares compounds with Pol kappa inh-1. Pol iota primer extension, TAMRA/BHQ fluorescence. Potency, µM, actives largely listed as inhibitors. 1,500 tested, 77% active
# Pol kappa inh-2: qHTS for Inhibitors of Polymerase Kappa: Confirmatory Assay for Cherry-picked Compounds; shares compounds with Pol eta inh-1; purified Pol-kappa, fluorescent strand-displacement substrate; Potency, µM, usual class: inhibitors; 920 tested, 76% active
# Pol eta inh-2: qHTS for Inhibitors of Polymerase Eta: Confirmatory Assay for Cherry-picked Compounds; shares compounds with Pol eta inh-1; Pol eta primer extension, TAMRA/BHQ fluorescence, 10 min; Potency, µM, most hits filed as inhibitors; 2,600 tested, 64% active; AID 720502, 2013
# A number is an active result; n = inactive; u = inconclusive; x = not tested or not shown. Sampled rows, rich in hits. Any-hit rate of the full collection: about 2.4%. Calls follow the shape of the dose curve; as a rule, active = well fitted curve in the direction sought with a large enough effect; inconclusive = small, poorly fitted or top-dose-only effect, or another doubt; inactive = no such curve, though single readings can be large; an effect the other way counts as inactive or inconclusive.
SMILES,POLI inh,Tb PGK inh,Pol beta inh,FEN1 inh,Pol eta inh-1,Pol kappa inh-1,Pol iota confirm,Pol eta inh-2,others
COC(=O)c1ccccc1-c1ccc(/C=C2\C(=O)N(c3ccccc3)N=C2c2ccccc2)o1,n,n,n,n,n,n,x,x,
O=C(Nc1ccccc1)c1ccc(-n2nncc2-c2ccccc2)cc1,n,x,x,n,x,n,x,x,
O=C1CC(c2ccc(O)cc2)Oc2cc(O)ccc21 (stereo unspecified),n,n,x,n,n,n,x,x,
CC1=NOC(=O)/C1=C\c1ccc(-c2ccc(Cl)c(C(=O)O)c2)o1,11.2µM,u,14.1µM,u,4.47µM,35.5µM,42.3,21.3,
Nc1ncnc2c1ncn2[C@@H]1O[C@H](COP(=O)(O)OP(=O)(O)OP(=O)(O)OP(=O)(O)OC[C@@H]2O[C@H](n3cnc4c(N)ncnc43)[C@@H](O)[C@@H]2O)[C@H](O)[C@H]1O,n,x,n,x,n,x,x,x,
COC(=O)c1ccc(N2NC(=O)/C(=C/c3ccc(-c4ccc(Cl)c(C(=O)O)c4)o3)C2=O)cc1,8.91µM,u,22.4µM,u,3.16µM,28.2µM,26.7,7.57,Pol kappa inh-2=4.74
C[C@@H]1C[C@H]2[C@@H]3CCC4=CC(=O)C=C[C@]4(C)[C@@]3(F)C(O)C[C@]2(C)[C@@]1(O)C(=O)CO (stereo partly specified),n,x,x,n,x,n,x,x,
O=C(N=Nc1c(O)[nH]c2ccccc12)c1cc(-c2cccs2)[nH]n1,u,n,u,u,56µM,n,67,x,Pol kappa inh-2=u
CCOc1cc(/C=N/Nc2ccc(S(=O)(=O)Nc3ccccc3C(=O)O)cc2[N+](=O)[O-])cc(Cl)c1O,x,n,x,x,25µM,x,47,67,Pol kappa inh-2=24
CC(C)c1nc(SCC(=O)Nc2nccs2)c2ccccc2n1,u,n,25µM,n,32µM,n,53,76,
O=C(O)CCCN1C(=O)/C(=C/c2cn(-c3ccccc3)nc2-c2cccs2)SC1=S,35µM,u,22µM,n,28µM,u,42,76,
CC(C)c1ccc(S(=O)(=O)/N=C2/C=CC(=O)c3ccccc32)cc1,x,x,n,x,x,x,x,x,
COc1cc(/C=c2\sc3nc(-c4ccncc4)nn3c2=O)ccc1OC(C)=O,x,x,n,x,x,x,x,x,
S=c1[nH]nc(-c2ccncc2)n1/N=C/C=C/c1ccco1,u,n,20µM,u,28µM,n,42,27,Pol kappa inh-2=30
COc1ccc(C(=O)C[n+]2cccc(Br)c2)cc1,n,n,n,n,n,n,x,x,
CCOC(=O)C(C)N1C(=O)S/C(=C\c2ccc(-c3ccccc3C(=O)O)o2)C1=O (stereo unspecified),u,x,22µM,32µM,3.2µM,n,17,17,Pol kappa inh-2=3
O=C1COc2ccc(C(=O)COC(=O)c3ccc4ccccc4n3)cc2N1,u,n,u,n,u,n,47,u,
CCN1c2ccccc2-c2nc(SCC(=O)Nc3c(C)cc(C)cc3C)ncc2S1(=O)=O,n,n,n,n,n,n,x,x,
NS(=O)(=O)c1ccc(CCNC(=O)CCS(=O)(=O)c2ccc(Br)cc2)cc1,n,x,28µM,n,20µM,n,38,43,
COCCN(C(=O)COC(=O)Cc1cccc2ccccc12)c1c(N)n(Cc2ccccc2)c(=O)[nH]c1=O,n,n,n,n,n,n,x,x,
O=C1NN(c2ccccc2)C(=O)/C1=C/c1ccc(Sc2cccc3ccccc23)o1,11.2µM,n,20µM,u,28.2µM,u,75.2,30.1,
Cn1cccc1CC(=O)N/N=C/C=C/c1ccco1,18µM,n,25µM,n,u,35µM,67,u,Pol kappa inh-2=38
Cc1cc(C=O)c(C)n1-c1cccc(C(=O)O)c1,18µM,n,14µM,n,4µM,79µM,34,21,
COc1ccc(NC(=O)Nc2ccc(OC)c(OC)c2)c([N+](=O)[O-])c1,n,n,n,n,n,n,x,x,
COc1ccc(CCn2c3c(c(=O)[nH]c2=S)CN(c2ccccc2)CN3)cc1OC,n,x,x,n,x,n,x,x,
SMILES,POLI inh,Tb PGK inh,Pol beta inh,FEN1 inh,Pol eta inh-1,Pol kappa inh-1,Pol iota confirm,Pol eta inh-2,others
O=c1[nH]c(CN2CCN(c3ccccc3Cl)CC2)nc2ccsc12,n,n,n,n,n,n,x,x,
CC(C)(C)c1ccc(C(=O)N2CCC(c3nc4ccccc4o3)CC2)cc1,n,n,n,n,n,n,x,x,
COc1cccc(-n2ccn(CC(=O)c3ccc(F)cc3)c(=O)c2=O)c1,u,n,n,n,n,n,x,x,
COc1ccc(N2Cc3cccc(C(=O)Nc4ccc(C)cc4)c3C2=O)cc1,79µM,x,13µM,n,x,u,u,u,Pol kappa inh-2=38
CC(C)n1cc(/C=C2/SC(=O)N(CC(=O)N3CCCC3)C2=O)c2ccccc21,n,n,n,n,n,n,x,x,
COc1ccc(Oc2c(OC)cc(NCc3ccc(CN)cc3)c3ncccc23)cc1,x,n,x,x,3.2µM,x,7.5,15,Pol kappa inh-2=3
O=C(CCS(=O)(=O)c1ccc(Br)cc1)NCCc1ccccc1,50µM,u,u,n,20µM,u,u,48,Pol kappa inh-2=17
CCSC1=N/C(=C\c2ccc(C(=O)O)cc2)C(=O)S1,n,n,n,n,n,n,x,x,
NC(=O)c1ccc(NC(=O)COC(=O)/C=C/c2ccc(Br)o2)cc1,22.4µM,u,x,n,2.82µM,35.5µM,42.3,67.5,TbPGK inh=8.19µM;Pol kappa inh-2=u

# Screening data: PubChem, National Center for Advancing Translational Sciences (NCATS)
